Assay outcomes: PubChem, National Center for Advancing Translational Sciences (NCATS)
Shown are actives, neighbours in structure and some others; about 2.8% of the full set was active somewhere.
BRCA1 expr up = increases BRCA1 expression. MCF7-BRCA1-FFLuc reporter, luminescence, 48 h; response scale: scaled: vehicle 0%, 10 µM genistein 100%. Potency, µM (doses to about 46.1 µM), inactives show at the top dose activation, actives largely listed as activators. 380,000 compounds, 1.1% hits; further: nearly all actives have a fitted effect of over 80% in size
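Activators of BRCA1 expression were detected as increased firefly luciferase luminescence in engineered MCF7 cells after 48 h compound incubation. Signals were scaled to genistein 10 microM as full activation.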
GLP1R ag = GLP-1 receptor (human) agonism; HEK293 GLP-1R CRE-luciferase, luminescence, 4-6 h; cells express a hypersensitive GLP-1R form; Potency, µM (series often up to 45.6 µM), inactives show at the highest dose activation, hits mostly activators; 380,000 compounds, 0.007% hits; AID 624172; further: % of control where 0% means no effect
Target sequence (P43220 whole entry, looked up): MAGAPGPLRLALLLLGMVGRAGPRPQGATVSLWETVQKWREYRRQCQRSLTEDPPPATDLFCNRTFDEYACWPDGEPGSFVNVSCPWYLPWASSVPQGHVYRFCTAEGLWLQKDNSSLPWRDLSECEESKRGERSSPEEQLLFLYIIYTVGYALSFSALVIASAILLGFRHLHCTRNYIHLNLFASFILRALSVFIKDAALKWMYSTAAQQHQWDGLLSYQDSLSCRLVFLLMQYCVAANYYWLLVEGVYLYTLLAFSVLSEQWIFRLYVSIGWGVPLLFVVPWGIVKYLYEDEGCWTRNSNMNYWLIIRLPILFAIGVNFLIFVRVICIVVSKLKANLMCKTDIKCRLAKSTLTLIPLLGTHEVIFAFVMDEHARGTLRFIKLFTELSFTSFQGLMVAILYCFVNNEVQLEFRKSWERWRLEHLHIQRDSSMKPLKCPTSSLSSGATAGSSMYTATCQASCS
HEK293 tox = cytotoxic in the GLP-1 receptor inverse agonist counter-screen. HEK293 cAMP-luciferase reporter cells, luminescence, 24 h. Potency, µM (doses to about 38.3 µM), for inactives: at the top dose activity change, negative = inhibition, actives largely listed as inhibitors. 410,000 compounds, 0.13% hits. AID 624418;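 further: loss of luciferase light is scored as toxicity; on the % scale 0 is the no-effect control and ±100 the full control effect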
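Cells in DMEM/10% Nu serum/1% pen-strep, 1536-well format. Pre-incubated 12 h, dosed with 23 nL compound, incubated a further 24 h. Luciferase detection, 12 min at room temp, luminescence.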
Mito fusion yeast = mitochondrial division inhibition or fusion activation; 320,000 compounds, 0.23% hits; S. cerevisiae fusion-defective mutant growth rescue, CellTiterGlo 48 h; Potency, µM (top dose mostly 46.1 µM), without a hit: at the highest dose growth rescue (activation), most hits filed as activators; further: % of control where 0% means no effect; nearly all actives have a fitted effect of over 45% in size
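Yeast fusion mutant, YPEG (non-fermentable carbon), compound, 48 h at 37C non-permissive; CellTiterGlo added, 10 min RT, luminescence read. Rescued growth = division inhibition.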
GLP1R inv ag = acts as inverse agonist at human GLP-1 receptor. HEK293 GLP-1R CRE-luciferase, luminescence, 24 h; GLP-1R form is constitutively active. Potency, µM (top dose mostly 38.3 µM), inactives show top-dose activity change, negative = inhibition, actives largely listed as inhibitors. 410,000 compounds, 1.6% hits; further: on the % scale 0 is the no-effect control and ±100 the full control effect; nearly all actives have a fitted effect of over 55% in size
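Inverse agonism was detected as reduced cAMP-driven luciferase luminescence after 24 h compound treatment. The cells were HEK293 clones expressing constitutively active human GLP-1R with the reporter. Reporter-only and GPR119 cell lines served as counterscreen controls.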
An asterisk follows results filed as active; ? = inconclusive; / = no result given; ! = not confirmed by another sample. The call rests on the fitted dose curve; in most records, active means well fitted curve in the direction sought with a large enough effect; inconclusive means small, poorly fitted or top-dose-only effect, or another doubt; inactive means no such curve, though single readings can be large; an effect the other way counts as inactive or inconclusive. Potency means the concentration at half of the fitted maximal effect.

SMILES	BRCA1 expr up	GLP1R ag	HEK293 tox	Mito fusion yeast	GLP1R inv ag
CC(C)CSc1nsc(N)n1	13µM*	1%	-19%	6%	58%
Cc1ccc(Nc2nc(N)nc(CSc3nccn3C)n2)c(C)c1	7.1µM*	0%	17%	-2%	10%
CC(=O)C1=C(C)NC(SCC(=O)c2ccc(C)cc2)=C(C#N)C1c1ccco1 (centres undefined)	/	/	/	24%	/
CCOC(=O)C1CCCCN1C(=O)/C(=C/c1ccc(OC)cc1)c1ccc(OC)c(OC)c1 (centres undefined)	1%	10%	2%	/	3%
COc1ccc(-c2[nH]c(-c3ccccc3)nc2SCC(=O)NC2CCCC2)cc1	-40%	2%	-3%	?	10µM*!
COC(=O)[C@]12CCCCC=C1N(Cc1ccccc1)C(=O)[C@H](CC(=O)NCC13CC4CC(CC(C4)C1)C3)C2	0%	-2%	-23%	/	10µM*
Cc1nc(-c2ccc(NC(=O)c3ccccc3)cc2)cs1	?	2%	-10%	-1%	?
CCOC(=O)c1sc(NC(=O)c2ccc3nc[nH]c3c2)nc1C	31%	14%	0%	5%	1%
C/C(=N\Nc1nc(C(C)(C)C)cs1)c1ccc(O)cc1	79%	-4%	-17%	-8%	?
Cc1ccc(Nc2cc(-n3cccn3)ncn2)c(C)c1	3.2µM*	5%	-2%	1%	59%
O=C(NCCc1c[nH]c2ccccc12)c1cnc2n(c1=O)CCS2	2%	-4%	4%	-4%	6%
CC1(Cc2ccccc2Cl)C(=O)Nc2ccc(OC(F)(F)F)cc21 (centres undefined)	-43%	0%	4%	/	10µM*
CCN(CC)S(=O)(=O)c1ccc(N2CCN(c3cccc(OC)c3)CC2)c([N+](=O)[O-])c1	-38%	10%	5%	0%	?
COCCNC(=O)c1cccc(OC2CCN(Cc3ccccc3OC(F)F)CC2)c1	-4%	0%	-8%	0%	-24%
COc1ccc2c(c1OC)C(=O)N(c1cccc(C(F)(F)F)c1)C2	2.8µM*	17%	-15%	17%	0%
CCCCN(CCCC)c1nc2ccccc2nc1C(C#N)C(=O)NCCCOC (centres undefined)	0%	1%	131%	7%	-14%
O=C(Nc1nccs1)c1ccc(-c2ccc([N+](=O)[O-])cc2)o1	3.2µM*	0%	-6%	-2%	9%
O=C(NC(NC(=S)Nc1ccc(Cl)c(Cl)c1)C(Cl)(Cl)Cl)c1ccco1 (centres undefined)	-69%	-37%	?	-10%	3.5µM*
O=C(NC(=S)NC1CCCCC1)c1ccc(F)cc1	11µM*	16%	?	-4%	?
Cc1ccc(S(=O)(=O)N(C)c2nc3ccccc3[nH]c2=S)cc1	-29%	2%	3%	18%	36%
O=C(Cn1cc2c(n1)CCCCC2)NC1CCCCCC1	8.9µM*	2%	-1%	0%	18%
COc1cccc(/C=C(/C(=O)OCC(=O)NC2CCCC(C)C2C)c2ccccc2)c1 (centres undefined)	-55%	10%	-6%	?	10µM*
C/C(=N\Nc1nccnc1Cl)c1ccc(F)cc1	8.9µM*	1%	23%	6%	11%
CCOC(=O)c1sc(-c2ccccc2)cc1N	13µM*	8%	2%	-2%	-9%
CCCn1c(SCC(=O)Nc2ccccc2-c2ccccc2)nnc1-c1ccoc1C	-31%	1%	-18%	9%	11µM*
SMILES	BRCA1 expr up	GLP1R ag	HEK293 tox	Mito fusion yeast	GLP1R inv ag
COc1ccc(Cc2nc(-c3ccccn3)no2)cc1	?	5%	1%	0%	44%
CC(C)(C)C(=O)N/C(N)=N/c1nc2ccccc2o1	?	5%	?	-1%	11µM*
N=C1/C(=C/c2ccc(OCc3ccccc3)cc2)C(=O)N=C2SC(CC(=O)N3CCOCC3)=NN12	14µM*	-1%	-1%	6%	15%
Cc1cccc(C)c1OCCn1nc(C(=O)O)c2ccccc2c1=O	-27%	2%	23%	4%	8%
O=C(Cn1ccc([N+](=O)[O-])n1)NCCc1c[nH]c2ccccc12	2%	1%	-2%	1%	3%
CN(Cc1ccc(F)cc1)C(=O)c1cccc(S(=O)(=O)N2CCN(c3ccc(F)cc3)CC2)c1	-39%	6%	12%	0%	10µM*
COc1ccc(NC(=O)CSCC(=O)N(C)Cc2ccc(Cl)c(Cl)c2)cc1	-34%	21%	-5%	?	10µM*
CN(C)CCNC(=O)C(=O)Nc1ccc2c(c1)N(S(=O)(=O)c1cccs1)CCC2	-71%	12%	4.5µM*	-4%	?
O=C(NNC(=O)c1ccccc1Cl)c1cccs1	?	1%	0%	3%	10%
O=C(NCCn1cc(SCc2ccccc2)c2ccccc21)c1ccccc1F	0%	19%	-8%	?	10µM*
OCCCNC(=S)Nc1ccc(Oc2ccccc2)cc1	0%	7%	-1%	-4%	10%
CN(CC(=O)N1CCCCCC1)S(=O)(=O)c1ccc(F)cc1	10µM*	6%	-7%	6%	1%
CC(C)C1=NN(C(=O)c2ccccc2)C(O)(C(C)(C)C)C1 (centres undefined)	-2%	-14%	?	-4%	13µM*
c1ccc(-c2csc(NC3CCCCC3)n2)cc1	2.8µM*	24%	5%	-11%	?
CCCCc1ccc(NC(=O)CSc2nc(=O)[nH]c3c2CCCC3)cc1	/	/	7%	/	13%
CC(=O)c1ccc(OCc2cc(C(=O)N(C)CCOc3ccc(C)cc3)no2)cc1	4µM*	17%	-7%	-2%	10µM*
COc1cc(Cl)ccc1OCc1cc(C(=O)N(C)C2CCOC2)no1 (centres undefined)	13µM*	5%	-20%	1%	6%
O=C(Cn1cc(S(=O)(=O)Cc2ccc([N+](=O)[O-])cc2)c2ccccc21)N1CCOCC1	-2%	-10%	15%	0%	-6%
O=C(NC(=S)NC1CCN(Cc2ccccc2)CC1)c1ccc(F)cc1	-12%	18%	?	-6%	?
COCCn1c(C)cc(C(=O)COC(=O)c2ccc3ncsc3c2)c1C	11µM*	-14%	-11%	3%	-18%
Cc1ccc(S(=O)(=O)N(C)c2ccc(C(=O)Nc3ccccn3)cc2)cc1	-8%	-1%	6%	7%	?
CN(Cc1ccc(F)cc1)C(=O)c1cccc(S(=O)(=O)N2CCN(c3ccccc3)CC2)c1	-41%	-2%	2%	13%	?
Cc1ccc(C(=O)c2sc(Nc3ccc(F)cc3)nc2N)c(C)c1	/	/	-13%	/	5µM*
